Source: PubChem BioAssay (EPA / NIEHS)
Activity calls are given as the source filed them. Rule for the calls: active = hit-call score of the fitted dose curve at least 0.9, where 1 is the maximum; inactive = score below 0.9.

Tests used:
Details in all cases: mRNA level, 48 h; actives raise or lower the signal
[1] = read-out: growth arrest and DNA damage 45 (GADD45B), GADD45B (gene 4616); assay: LTEA_HepaRG_GADD45B: Life Technologies and Expression Analysis (LTEA) Assay for growth arrest and DNA damage 45 (GADD45B) using HepaRG (AID 2283461)
Procedure, shortened: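 Values are bidirectional concentration-response fits against 0.5% DMSO controls. Underlying data: qRT-PCR mRNA levels in human HepaRG liver cells treated 48 h in serum-free induction medium, eight concentrations topping at 100 uM.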

[2] = read-out: ABC Transporter (ABCC3), ABCC3 (gene 8714); assay: LTEA_HepaRG_ABCC3: Life Technologies and Expression Analysis (LTEA) Assay for ABC Transporter (ABCC3) using HepaRG (AID 2283462)
Procedure, shortened: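 Differentiated HepaRG liver cells receive test chemicals at eight concentrations (max 100 uM) for 48 h. Expression of ABCC3 is quantified by qRT-PCR against ACTB, GAPDH and POLR2A, and activity is fitted in both directions against the DMSO control.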

[3] = read-out: ABC Transporter (ABCB11), ABCB11 (gene 8647); assay: LTEA_HepaRG_ABCB11: Life Technologies and Expression Analysis (LTEA) Assay for ABC Transporter (ABCB11) using HepaRG (AID 2283463)
Procedure, shortened: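 ABCB11 transcript levels are read by Fluidigm TaqMan qRT-PCR after 48 h chemical treatment of human HepaRG cells. Concentrations span 100 uM downward in half-log steps with 0.5% DMSO; gain or loss is fitted against DMSO controls.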

[4] = read-out: ABC Transporter (ABCC2), ABCC2 (gene 1244); assay: LTEA_HepaRG_ABCC2: Life Technologies and Expression Analysis (LTEA) Assay for ABC Transporter (ABCC2) using HepaRG (AID 2283464)
Procedure, shortened: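 Gene expression of ABCC2 was determined by qRT-PCR in HepaRG cells exposed 48 h to chemicals (highest 100 uM, half-log dilutions). Activity was fitted in both directions relative to 0.5% DMSO vehicle.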

[5] = read-out: Broad substrate specificity ATP-binding cassette transporter ABCG2 (Homo sapiens) (UniProt Q9UNQ0); assay: LTEA_HepaRG_ABCG2: Life Technologies and Expression Analysis (LTEA) Assay for ABC Transporter (ABCG2) using HepaRG (AID 2283465)
Procedure, shortened: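 Read-out is ABCG2 mRNA induction or loss quantified by qRT-PCR after 48 h chemical treatment of human HepaRG cells, normalized to three housekeeping genes. Concentrations reached 100 uM top in half-log steps; fitting was bidirectional against 0.5% DMSO.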

[6] = read-out: Peroxisomal acyl-coenzyme A oxidase 1 (ACOX1) gene, ACOX1 (gene 51); assay: LTEA_HepaRG_ACOX1: Life Technologies and Expression Analysis (LTEA) Assay for Peroxisomal acyl-coenzyme A oxidase 1 (ACOX1) gene using HepaRG (AID 2283467)
Procedure, shortened: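 Measured by qRT-PCR against three housekeeping genes: ACOX1 transcript change in human HepaRG cells after 48 h dosing. Concentrations ran up to 100 uM in half-log steps. Curves were fitted bidirectionally relative to 0.5% DMSO.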

[7] = read-out: Alkaline Phosphatase, Placental (ALPP) gene, ALPP (gene 250); assay: LTEA_HepaRG_ALPP: Life Technologies and Expression Analysis (LTEA) Assay for Alkaline Phosphatase, Placental (ALPP) gene using HepaRG (AID 2283468)
Procedure, shortened: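 Expression of ALPP was quantified by qRT-PCR against three housekeeping genes in human HepaRG cultures treated for 48 h with an eight-point concentration series up to 100 uM. Activity in either direction was fitted relative to 0.5% DMSO.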

[8] = read-out: Bcl-2 (BAD) gene, BAD (gene 572); assay: LTEA_HepaRG_BAD: Life Technologies and Expression Analysis (LTEA) Assay for Bcl-2 (BAD) gene using HepaRG (AID 2283469)
Procedure, shortened: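 BAD transcript change, measured by qRT-PCR against three housekeeping genes and fitted in both directions relative to 0.5% DMSO, after 48 h chemical treatment of human HepaRG liver cells at concentrations up to 100 uM.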

[9] = read-out: Bcl-2 (BAX) gene, BAX (gene 581); assay: LTEA_HepaRG_BAX: Life Technologies and Expression Analysis (LTEA) Assay for Bcl-2 (BAX) gene using HepaRG (AID 2283470)
Procedure, shortened: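 HepaRG (human liver), 48 h exposure, duplicate wells. 8-pt curve, half-log from 100 uM, 0.5% DMSO. BAX transcript by TaqMan qRT-PCR; ACTB/GAPDH/POLR2A normalization; gain or loss vs DMSO baseline.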

[10] = read-out: adenosine kinase (ADK) gene, ADK (gene 132); assay: LTEA_HepaRG_ADK: Life Technologies and Expression Analysis (LTEA) Assay for adenosine kinase (ADK) gene using HepaRG (AID 2283471)
Procedure, shortened: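 Following 48 h exposure of HepaRG cells in 0.5% DMSO (top concentration 100 uM, duplicate wells), ADK mRNA induction or suppression was measured by qRT-PCR, normalised to ACTB/GAPDH/POLR2A, and fitted bidirectionally relative to vehicle.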

[11] = read-out: Alpha-fetoprotein (AFP) gene, AFP (gene 174); assay: LTEA_HepaRG_AFP: Life Technologies and Expression Analysis (LTEA) Assay for Alpha-fetoprotein (AFP) gene using HepaRG (AID 2283472)
Procedure, shortened: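 HepaRG, single lot; 48 h post-plating -> serum-free induction medium; cpd 8-pt, 100 uM top, half-log, 0.5% DMSO, duplicate, 48 h. RNA -> qRT-PCR AFP, norm ACTB/GAPDH/POLR2A. Bidirectional fit vs DMSO.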

[12] = read-out: BCL2L11 (gene 10018); assay: LTEA_HepaRG_BCL2L11: Life Technologies and Expression Analysis (LTEA) Assay for Bcl-2 (BCL2L11) gene using HepaRG (AID 2283473)
Procedure, shortened: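 Cells were plated, cultured 48 h, switched to serum-free induction medium, then dosed in duplicate for 48 h at eight half-log concentrations up to 100 uM. Lysates underwent RNA isolation and TaqMan qRT-PCR; gain or loss versus DMSO was fitted.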

[13] = read-out: Apoptosis regulator Bcl-2 (Homo sapiens) (UniProt P10415); assay: LTEA_HepaRG_BCL2: Life Technologies and Expression Analysis (LTEA) Assay for Bcl-2 gene using HepaRG (AID 2283475)
Procedure, shortened: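 HepaRG, plated 48 h then switched to serum-free induction medium; dosed 48 h, 8 conc. (max 100 uM, half-log steps), duplicate, 0.5% DMSO. Lysis in RLT, RNA isolated, TaqMan qRT-PCR for BCL2; ACTB/GAPDH/POLR2A normalisation; bidirectional fit vs DMSO.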

[14] = read-out: Bcl-2 (BID) gene, BID (gene 637); assay: LTEA_HepaRG_BID: Life Technologies and Expression Analysis (LTEA) Assay for Bcl-2 (BID) gene using HepaRG (AID 2283476)
Procedure, shortened: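 Transcript levels of BID, measured by qRT-PCR and normalized to three housekeeping genes, were fitted bidirectionally against DMSO controls. Cells were HepaRG, dosed 48 h at up to 100 uM.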

[15] = read-out: Caspase-3 (Homo sapiens) (UniProt P42574); assay: LTEA_HepaRG_CASP3: Life Technologies and Expression Analysis (LTEA) Assay for cysteine-aspartic acid protease (CASP3) using HepaRG (AID 2283477)
Procedure, shortened: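 In HepaRG liver cells dosed for 48 h at up to 100 uM (eight-point, duplicate), CASP3 expression changes are scored by qRT-PCR. Activity is fitted in both directions with 0.5% DMSO as baseline.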

[16] = read-out: Cytochrome P450 (CYP24A1), CYP24A1 (gene 1591); assay: LTEA_HepaRG_CYP24A1: Life Technologies and Expression Analysis (LTEA) Assay for Cytochrome P450 (CYP24A1) using HepaRG (AID 2283478)
Procedure, shortened: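 Human liver HepaRG cultures receive each chemical for 48 h across an eight-point half-log series topping at 100 uM in 0.5% DMSO. Induction or suppression of CYP24A1 mRNA is scored relative to vehicle after housekeeping-gene normalization.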

[17] = read-out: Cytochrome P450 (CYP1A2), CYP1A2 (gene 1544); assay: LTEA_HepaRG_CYP1A2: Life Technologies and Expression Analysis (LTEA) Assay for Cytochrome P450 (CYP1A2) using HepaRG (AID 2283479)
Procedure, shortened: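 Assesses CYP1A2 mRNA in human HepaRG liver cells after 48 h chemical exposure at up to 100 uM. Values come from qRT-PCR with bidirectional curve fitting relative to DMSO.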

[18] = read-out: cysteine-aspartic acid protease (CASP8), CASP8 (gene 841); assay: LTEA_HepaRG_CASP8: Life Technologies and Expression Analysis (LTEA) Assay for cysteine-aspartic acid protease (CASP8) using HepaRG (AID 2283480)
Procedure, shortened: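 HepaRG, 48 h exposure, duplicate wells; 8 conc, half-log from 100 uM, 0.5% DMSO. Serum-free induction medium. CASP8 mRNA by TaqMan qRT-PCR, norm. ACTB/GAPDH/POLR2A; gain/loss fitted vs DMSO.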

[19] = read-out: ATP-citrate lyase (ACLY), ACLY (gene 47); assay: LTEA_HepaRG_ACLY: Life Technologies and Expression Analysis (LTEA) Assay for ATP-citrate lyase (ACLY) using HepaRG (AID 2283466)
Procedure, shortened: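 HepaRG, 48 h exposure, 8-pt half-log dilutions (top 100 uM), 0.5% DMSO. Readout: ACLY mRNA, TaqMan qRT-PCR, housekeeping-normalized (ACTB/GAPDH/POLR2A). Bidirectional curve fit vs DMSO.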

[20] = read-out: Apolipoprotein A-V (APOA5) gene, APOA5 (gene 116519); assay: LTEA_HepaRG_APOA5: Life Technologies and Expression Analysis (LTEA) Assay for Apolipoprotein A-V (APOA5) gene using HepaRG (AID 2283474)
Procedure, shortened: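 Human liver HepaRG cells are treated 48 h with test chemicals (100 uM top, half-log dilutions, 0.5% DMSO). APOA5 mRNA induction or loss is measured by qRT-PCR relative to vehicle.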

Measured: AC50

Chain of Apoptosis regulator Bcl-2 (Homo sapiens) (P10415 whole entry, looked up): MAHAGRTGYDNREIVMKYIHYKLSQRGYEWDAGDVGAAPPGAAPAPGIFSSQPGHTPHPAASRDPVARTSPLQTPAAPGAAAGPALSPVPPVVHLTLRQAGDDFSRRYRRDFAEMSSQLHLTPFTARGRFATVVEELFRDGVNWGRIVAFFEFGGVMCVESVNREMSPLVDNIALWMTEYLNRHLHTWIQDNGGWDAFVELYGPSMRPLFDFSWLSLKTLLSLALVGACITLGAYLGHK
Chain of Caspase-3 (Homo sapiens) (P42574 whole entry, looked up): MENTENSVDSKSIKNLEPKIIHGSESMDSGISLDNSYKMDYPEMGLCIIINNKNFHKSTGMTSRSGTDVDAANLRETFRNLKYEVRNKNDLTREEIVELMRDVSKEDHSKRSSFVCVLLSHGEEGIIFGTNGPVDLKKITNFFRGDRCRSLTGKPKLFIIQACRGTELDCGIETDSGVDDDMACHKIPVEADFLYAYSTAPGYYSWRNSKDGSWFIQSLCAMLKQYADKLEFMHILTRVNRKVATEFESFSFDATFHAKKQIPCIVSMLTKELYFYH
Chain of Broad substrate specificity ATP-binding cassette transporter ABCG2 (Homo sapiens) (Q9UNQ0 whole entry, looked up): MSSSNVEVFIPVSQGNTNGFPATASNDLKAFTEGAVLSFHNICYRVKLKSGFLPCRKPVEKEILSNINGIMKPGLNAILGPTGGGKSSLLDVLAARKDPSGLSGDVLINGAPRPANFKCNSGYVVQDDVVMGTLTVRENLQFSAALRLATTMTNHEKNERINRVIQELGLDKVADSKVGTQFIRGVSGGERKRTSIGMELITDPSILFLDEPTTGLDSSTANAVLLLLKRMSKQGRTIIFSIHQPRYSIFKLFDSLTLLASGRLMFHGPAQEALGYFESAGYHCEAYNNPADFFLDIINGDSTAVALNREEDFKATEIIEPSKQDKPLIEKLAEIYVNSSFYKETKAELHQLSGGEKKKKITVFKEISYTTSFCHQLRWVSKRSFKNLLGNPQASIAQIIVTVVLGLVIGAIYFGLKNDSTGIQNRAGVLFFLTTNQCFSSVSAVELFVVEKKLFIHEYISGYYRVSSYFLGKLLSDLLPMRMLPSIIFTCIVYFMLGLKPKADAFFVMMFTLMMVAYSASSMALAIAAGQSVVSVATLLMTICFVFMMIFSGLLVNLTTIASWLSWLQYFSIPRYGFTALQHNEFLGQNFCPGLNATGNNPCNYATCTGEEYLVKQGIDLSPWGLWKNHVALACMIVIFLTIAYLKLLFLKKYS

Cc1ccc(C(C)C)c(O)c1
not listed: [19] | [20]
inactive: all other assays above

Clc1cc(Cl)c(Cl)cc1Cl
not listed: [1] | [20]
inactive: all other assays above

CC(=O)OCCOCCOCCOC(C)=O
not listed: [14] | [19] | [20]
inactive: all other assays above

COc1cc(C=O)ccc1O
not listed: [1] | [14]
inactive: all other assays above

COc1ccc2c(c1)c(CC(=O)O)c(C)n2C(=O)c1ccc(Cl)cc1
not listed: [3] | [14] | [19]
inactive: all other assays above

CCCCCC(=O)O
active: [17] 63.7 µM
not listed: [9] | [19] | [20]
inactive: all other assays above

CCc1c(C(=O)NN2CCCCC2)nn(-c2ccc(Cl)cc2Cl)c1-c1ccc(Br)cc1
inactive: [2] | [8] | [10] | [16] | [18]
active: [3] 39 µM | [4] 68.6 µM | [5] 50 µM | [19] 12.5 µM | [6] 32.3 µM | [7] 12.3 µM | [9] 27.3 µM | [11] 25.1 µM | [12] 7.59 µM | [20] 42 µM | [13] 20 µM | [15] 50 µM | [17] 91.8 µM
